About 83,000 compounds went through this panel and 20% of them were active in at least one assay; those are over-represented in the sample as a whole.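 How to read the values: 0–100, growth inhibition (40 = 60% inhibited); 0, no net growth; -100 to 0, cell death (-40 = 40% of starting cells died; -100 = all dead).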 A number with no mark means an inactive call. The source made the active and inactive calls. The calls were made as follows: active = growth percent below 10; inactive = the rest.
Key:
Test in all cases: NCI-60 one-dose screen, 48 h (100 = growth as untreated, 0 = no growth, -100 = all killed)
Conditions in all cases: 10 µM unless noted
NCI-H23 lung = system: NCI-H23 lung
NCI-H226 lung = system: NCI-H226 lung
NCI-H322M lung = system: NCI-H322M lung
HOP-62 NSCLC = system: HOP-62 NSCLC
NCI-H460 lung = system: NCI-H460 lung
HOP-92 NSCLC = system: HOP-92 NSCLC
NCI-H522 lung = system: NCI-H522 lung
A549/ATCC NSCLC = system: A549/ATCC NSCLC
786-0 renal = system: 786-0 renal
COLO 205 colon = system: COLO 205 colon
DU-145 prostate = system: DU-145 prostate
K-562 leukemia = system: K-562 leukemia
MALME-3M melanoma = system: MALME-3M melanoma
MDA-MB-231 breast = system: MDA-MB-231 breast
SF-268 CNS = system: SF-268 CNS
SF-295 CNS = system: SF-295 CNS
SF-539 CNS = system: SF-539 CNS
M14 melanoma = system: M14 melanoma
RXF 393 renal = system: RXF 393 renal

For `CO/C=C/C(=O)c1cc2cnc3c(=N)cc(NC(=O)C(C)C)c([nH]1)c23`, the growth (NCI-H23 lung) was -11.9% (active), the growth (NCI-H226 lung) was -40.3% (active) and the growth (NCI-H322M lung) was -13.2% (active). For the same compound, the growth (HOP-62 NSCLC) was -18.7% (active), the growth (NCI-H460 lung) was 5.42% (active) and the growth (HOP-92 NSCLC) was -16% (active). For the same compound, the growth (NCI-H522 lung) was 23.8%, the growth (A549/ATCC NSCLC) was 19.3% and the growth (786-0 renal) was -44.6% (active). For the same compound, the growth (COLO 205 colon) was -33.8% (active), the growth (DU-145 prostate) was 4.45% (active) and the growth (K-562 leukemia) was 3.9% (active). The growth (MALME-3M melanoma) was -77.5% (active), the growth (MDA-MB-231 breast) was -31% (active) and the growth (SF-268 CNS) was -47.4% (active). The growth (SF-295 CNS) was -51.6% (active), the growth (SF-539 CNS) was -57% (active) and the growth (M14 melanoma) was -61.3% (active).

Work on `CC1(C=O)NC(=O)NC1=O` (configuration not stated) yielded a growth (NCI-H23 lung) of 105%, a growth (NCI-H226 lung) of 92.8% and a growth (NCI-H322M lung) of 102%. It also gave a growth (HOP-62 NSCLC) of 68.4%, a growth (NCI-H460 lung) of 108% and a growth (HOP-92 NSCLC) of 96.4%. For the same compound, the growth (NCI-H522 lung) was 77.1%, the growth (A549/ATCC NSCLC) was 55.7% and the growth (786-0 renal) was 104%. The growth (COLO 205 colon) was 100%, the growth (DU-145 prostate) was 111% and the growth (K-562 leukemia) was 103%. For the same compound, the growth (MALME-3M melanoma) was 118%, the growth (MDA-MB-231 breast) was 103% and the growth (SF-268 CNS) was 101%. For the same compound, the growth (SF-295 CNS) was 103%, the growth (SF-539 CNS) was 103% and the growth (M14 melanoma) was 103%.

Work on `CC1(C)NC(=O)c2[nH]c3c(Cl)c(Cl)ccc3c2C1C#N` (configuration not stated) yielded a growth (NCI-H23 lung) of 75.8%, a growth (NCI-H226 lung) of 53.9% and a growth (NCI-H322M lung) of 90.5%. It also gave a growth (HOP-62 NSCLC) of 82.5%, a growth (NCI-H460 lung) of 88.7% and a growth (HOP-92 NSCLC) of 54.3%. It also gave a growth (NCI-H522 lung) of 67.8%, a growth (A549/ATCC NSCLC) of 80.1% and a growth (786-0 renal) of 82.6%. The growth (COLO 205 colon) was 92.3%, the growth (DU-145 prostate) was 92.9% and the growth (K-562 leukemia) was 69.2%. It also gave a growth (MALME-3M melanoma) of 99.7%, a growth (MDA-MB-231 breast) of 91.2% and a growth (SF-268 CNS) of 94.8%. The growth (SF-295 CNS) was 59.3%, the growth (SF-539 CNS) was 85.4% and the growth (M14 melanoma) was 106%.

Compound `CCCCN1CCCC[C@@H]1C(=O)N[C@H](C(=O)N(C)[C@H](CCc1nc(C(=O)N[C@@H](Cc2ccccc2)C[C@H](C)C(=O)OC)cs1)C(C)C)C(C)C` has a growth (NCI-H23 lung) of 59.7%, a growth (NCI-H226 lung) of 80.6% and a growth (NCI-H322M lung) of 75.6%. It also gave a growth (HOP-62 NSCLC) of 80.8%, a growth (NCI-H460 lung) of 94.6% and a growth (HOP-92 NSCLC) of 18.8%. It also gave a growth (NCI-H522 lung) of 49.6%, a growth (A549/ATCC NSCLC) of 81.8% and a growth (786-0 renal) of 77.4%. It also gave a growth (COLO 205 colon) of 63.5%, a growth (DU-145 prostate) of 92.9% and a growth (K-562 leukemia) of 22.9%. It also gave a growth (MALME-3M melanoma) of 45.1%, a growth (MDA-MB-231 breast) of 71.5% and a growth (SF-268 CNS) of 84.3%. For the same compound, the growth (SF-295 CNS) was 49.4%, the growth (SF-539 CNS) was 82.8% and the growth (M14 melanoma) was 49.9%.

With `Clc1nc(Cl)c2ncn(C/C=C\Cn3cnc4c(Cl)nc(Cl)nc43)c2n1` the growth (NCI-H23 lung) was 9.28% (active), the growth (NCI-H226 lung) was -59.2% (active) and the growth (NCI-H322M lung) was 21.4%. For the same compound, the growth (HOP-62 NSCLC) was 23.4%, the growth (NCI-H460 lung) was 3.79% (active) and the growth (HOP-92 NSCLC) was -34.2% (active). For the same compound, the growth (NCI-H522 lung) was -76.7% (active), the growth (A549/ATCC NSCLC) was -7.32% (active) and the growth (786-0 renal) was -9.15% (active). The growth (COLO 205 colon) was -41.1% (active), the growth (DU-145 prostate) was -98.4% (active) and the growth (K-562 leukemia) was -24.8% (active). For the same compound, the growth (MALME-3M melanoma) was -72.7% (active), the growth (MDA-MB-231 breast) was -68.5% (active) and the growth (SF-268 CNS) was -2.21% (active). For the same compound, the growth (SF-295 CNS) was -32.9% (active), the growth (SF-539 CNS) was -52.9% (active) and the growth (M14 melanoma) was -32.9% (active).

For `CCc1nc2cc(/C=C/C(=O)NO)ccc2c(=O)n1CCc1ccc(OC)cc1`, the growth (NCI-H23 lung) was 24.5%, the growth (NCI-H226 lung) was 50% and the growth (NCI-H322M lung) was 29.9%. The growth (HOP-62 NSCLC) was 16.6%, the growth (NCI-H460 lung) was 13% and the growth (HOP-92 NSCLC) was 22.5%. The growth (NCI-H522 lung) was 15.2%, the growth (A549/ATCC NSCLC) was 24.1% and the growth (786-0 renal) was 21%. For the same compound, the growth (COLO 205 colon) was -2.84% (active), the growth (DU-145 prostate) was 7.21% (active) and the growth (K-562 leukemia) was 8.06% (active). The growth (MDA-MB-231 breast) was 16.8%, the growth (RXF 393 renal) was -25% (active) and the growth (SF-268 CNS) was 26.4%. It also gave a growth (SF-295 CNS) of 21.3%, a growth (SF-539 CNS) of 26.5% and a growth (M14 melanoma) of 16.3%.

`CCC1(/C=N/NC(N)=S)NC(=O)NC1=O` (configuration not stated) showed a growth (NCI-H23 lung) of 99.2%, a growth (NCI-H226 lung) of 96.6% and a growth (NCI-H322M lung) of 106%. For the same compound, the growth (HOP-62 NSCLC) was 78.8%, the growth (NCI-H460 lung) was 109% and the growth (HOP-92 NSCLC) was 95.5%. For the same compound, the growth (NCI-H522 lung) was 83.2%, the growth (A549/ATCC NSCLC) was 62.5% and the growth (786-0 renal) was 105%. The growth (COLO 205 colon) was 111%, the growth (DU-145 prostate) was 112% and the growth (K-562 leukemia) was 109%. For the same compound, the growth (MALME-3M melanoma) was 107%, the growth (MDA-MB-231 breast) was 102% and the growth (SF-268 CNS) was 106%. It also gave a growth (SF-295 CNS) of 107%, a growth (SF-539 CNS) of 109% and a growth (M14 melanoma) of 103%.

`COc1cnc2c(c1)C(=O)c1c-2n(CCCN2CCC(O)CC2)c(=O)c2cc(Cl)ccc12` showed a growth (NCI-H23 lung) of 11.8%, a growth (NCI-H226 lung) of 39.3% and a growth (NCI-H322M lung) of 46.4%. The growth (HOP-62 NSCLC) was 23.6%, the growth (NCI-H460 lung) was -60.8% (active) and the growth (HOP-92 NSCLC) was 77.3%. The growth (NCI-H522 lung) was 32.4%, the growth (A549/ATCC NSCLC) was -65.8% (active) and the growth (786-0 renal) was 4.34% (active). For the same compound, the growth (COLO 205 colon) was 47.1%, the growth (DU-145 prostate) was 22.8% and the growth (K-562 leukemia) was -38.7% (active). For the same compound, the growth (MDA-MB-231 breast) was -28.4% (active), the growth (RXF 393 renal) was 28.2% and the growth (SF-268 CNS) was 34.7%. The growth (SF-295 CNS) was 17.8%, the growth (SF-539 CNS) was 14.7% and the growth (M14 melanoma) was 30.9%.

In the case of `O=C(Nc1ccc(N=Nc2ccccc2)cc1)c1cccc2ccccc12`, the growth (NCI-H23 lung) was 81.2%, the growth (NCI-H226 lung) was 78.2% and the growth (NCI-H322M lung) was 77.9%. The growth (HOP-62 NSCLC) was 60.5%, the growth (NCI-H460 lung) was 61.1% and the growth (HOP-92 NSCLC) was 82.5%. It also gave a growth (NCI-H522 lung) of 34.9%, a growth (A549/ATCC NSCLC) of 46.1% and a growth (786-0 renal) of 79.4%. The growth (COLO 205 colon) was 77.1%, the growth (DU-145 prostate) was 85.3% and the growth (K-562 leukemia) was 21.3%. For the same compound, the growth (MALME-3M melanoma) was 71.6%, the growth (MDA-MB-231 breast) was 65.9% and the growth (SF-268 CNS) was 77.5%. It also gave a growth (SF-295 CNS) of 57.1%, a growth (SF-539 CNS) of 69% and a growth (M14 melanoma) of 37.6%.

Source: PubChem BioAssay (NCI)
